An excerpt weighted towards active compounds, which were near 10% of everything screened.
JMJD2A Tudor: JMJD2A Tudor domain (human) inhibition; O75164; AlphaScreen JMJD2A-Tudor / H3K4me3 peptide binding; Potency, µM (highest dose often 114 µM), for inactives: at the highest dose activity change, negative = inhibition, usual class: inhibitors; 390,000 tested, 4.4% active; AID 504339; further: on the % scale 0 is the no-effect control and ±100 the full control effect; nearly all actives have a fitted effect of over 50% in size
GLS inh: glutaminase GLS (human) inhibition; Potency, µM (highest dose often 45.5 µM), for inactives: at the highest dose activity change, negative = inhibition, most hits filed as inhibitors; 410,000 tested, 0.21% active; GLS enzymatic activity, qHTS titration; AID 624170; further: on the % scale 0 is the no-effect control and ±100 the full control effect
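Read-out is an Amplex red fluorescence increase coupled through glutamate oxidase and HRP, measured before and after 30 min room-temperature incubation. hKGA is in 45 mM KH2PO4 (pH 8.2) with 0.02% Tween-20; glutamine added as 1mM solution.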
HP1b chromo inh: blocks HP1-beta chromodomain binding to methylated histone tails; P83916; AlphaScreen HP1-beta / biotin-H3K9me3 peptide binding; Potency, µM (series often up to 114 µM), for inactives: top-dose activity change, negative = inhibition, most hits filed as inhibitors; 390,000 tested, 0.56% active; AID 540317; further: nearly all actives have a fitted effect of over 70% in size
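AlphaScreen: HP1-beta (50 nM) preformed 30 min with biotin-H3(1-18)K9me3 peptide (50 nM) in PBS pH 7.4, 0.01% Tween-20. Compound added for 30 min at RT, then streptavidin donor/nickel chelate acceptor beads (10 ug/mL) for 30 min.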
BAZ2B inh: blocks human BAZ2B. 360,000 tested, 4.4% active. AlphaScreen BAZ2B-H3K14Ac peptide displacement. Q9UIF8. Potency, µM (top dose mostly 114 µM), inactives show at the highest dose activity change, negative = inhibition, hits mostly inhibitors; further: on the % scale 0 is the no-effect control and ±100 the full control effect; nearly all actives have a fitted effect of over 60% in size
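AlphaScreen displacement: compounds (up to 110uM) incubated 30 min at room temperature with a preformed 50 nM BAZ2B/50 nM biotinylated H3K14Ac peptide complex in PBS pH 7.4 with Tween-20. Donor and acceptor beads at 10 ug/mL final added, 20 min light-protected before reading.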
G9a block: inhibitors of human histone lysine methyltransferase G9a; G9a H3K9 monomethylation, AlphaScreen, 2 h; Potency, µM (titrated, usually from 102 µM), for the others: at the highest dose activity, negative = inhibition, hits mostly inhibitors; 350,000 tested, 8.8% active; AID 504332; further: on the % scale 0 is the no-effect control and ±100 the full control effect; nearly all actives have a fitted effect of over 75% in size
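AlphaScreen read-out: biotin-H3K9 peptide (500 nM) methylation by 20 nM enzyme with 20 uM SAM, 2 h at room temperature after 15 min compound preincubation; anti-monomethyl H3K9 antibody plus donor/acceptor beads, 10 min dark.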
An asterisk follows results filed as active; [ ] = remark or other dose. The call rests on the fitted dose curve; in most records, active means well fitted curve in the direction sought with a large enough effect; inconclusive means small, poorly fitted or top-dose-only effect, or another doubt; inactive means no such curve, though single readings can be large; an effect the other way counts as inactive or inconclusive. Potency means the concentration at half of the fitted maximal effect.

Screening CC(=O)c1ccc(NC(=O)COCc2cc(-c3ccco3)on2)cc1 returned JMJD2A Tudor inconclusive, GLS inh -13%, HP1b chromo inh 17%, BAZ2B inh -21% and G9a block -3%[59 µM].
For O=C(OCc1cc(=O)n2nc(-c3cccs3)sc2n1)c1ccc(Cl)cc1 the results were JMJD2A Tudor -25%, GLS inh -4%, HP1b chromo inh 13%, BAZ2B inh -25% and G9a block 14%[59 µM].
For CN(CCOc1ccccc1Cl)Cc1ccccc1 the results were JMJD2A Tudor 22µM*, GLS inh 1%, HP1b chromo inh inconclusive, BAZ2B inh 56µM* and G9a block 10µM*.
Screening CC1(C(=O)NS(=O)(=O)c2ccc(Cl)cc2)CCN1C(=O)C1(c2ccc(Cl)cc2)CCC1 (stereo unspecified) returned GLS inh 15%.
For CCc1ccc(CNC(=O)C2CCN(C(=O)c3ccc(-n4ccc5ccccc54)s3)CC2)cc1 the results were JMJD2A Tudor -13%, GLS inh 7%, HP1b chromo inh 20%, BAZ2B inh 0% and G9a block 0%[59 µM].
Screening O=C(Nc1ccc(N2CCN(C(=O)c3ccccc3)CC2)c(Cl)c1)c1ccc(Br)o1 returned JMJD2A Tudor -25%, GLS inh -3%, HP1b chromo inh 33%, BAZ2B inh -35% and G9a block 45µM*.
For CCOc1cc(CN2CCN(c3cccc(C(F)(F)F)c3)CC2)ccc1OC the results were JMJD2A Tudor 8.9µM*, GLS inh 25%, HP1b chromo inh inconclusive, BAZ2B inh 8.9µM* and G9a block 22µM*.
`CC1CCc2c(sc3nnn(CC(=O)Nc4ccccc4Cl)c(=O)c23)C1` (stereo unspecified) gave JMJD2A Tudor -15%, GLS inh -5%, HP1b chromo inh 38%, BAZ2B inh -12% and G9a block 0%[59 µM].
For CC(=O)Nc1nc2ccccc2n1CCN1CCOCC1 the results were JMJD2A Tudor 4.5µM*, GLS inh 4%, HP1b chromo inh -13%, BAZ2B inh -37% and G9a block inconclusive.
Screening C[C@@H]1CN([C@@H](C)CO)C(=O)CCCn2nncc2CO[C@H]1CN(C)C(=O)C1CC1 returned GLS inh 2%.
COc1ccc(NC(=O)CN(C)C(=O)C2(c3ccccc3)CCCC2)cc1 was read as JMJD2A Tudor -21%, GLS inh -21% and HP1b chromo inh -19%.
For O=c1c2ccccc2sn1-c1cc(S(=O)(=O)N2CCOCC2)ccc1N1CCOCC1 the results were JMJD2A Tudor 4µM*, GLS inh inconclusive, HP1b chromo inh 8.9µM* and BAZ2B inh 3.5µM*.
Cn1cc(Cl)c(-c2n[nH]c(=S)n2-c2ccccc2)n1 was read as JMJD2A Tudor 6.3µM*, GLS inh -4%, HP1b chromo inh 36%, BAZ2B inh -1% and G9a block 8.9µM*.
Screening O=c1c(CCc2ccccc2)nc2cnc(N3CCOCC3)nc2n1C1CC1 returned G9a block 7%[0.501 µM].
For COCCCNC(=S)N1CCN(c2nc(-c3ccccc3)cs2)CC1 the results were JMJD2A Tudor -31%, GLS inh 4%, HP1b chromo inh -5% and BAZ2B inh inconclusive.
`CC(=O)c1ccc(NC(=O)CSC2=NS(=O)(=O)c3cc(Cl)ccc3N2)cc1` gave JMJD2A Tudor -11%, GLS inh 22%, HP1b chromo inh 8%, BAZ2B inh -8% and G9a block inconclusive.
CCN1/C(=C2\C(=O)N(C)C(=S)N2c2ccccc2)C=Cc2ccccc21 was read as JMJD2A Tudor -29%, GLS inh inconclusive, HP1b chromo inh inconclusive, BAZ2B inh 40µM* and G9a block -140%[59 µM].
COc1ccc(CCN(C)C/C=C/c2ccccc2[N+](=O)[O-])cc1OC was read as JMJD2A Tudor 22µM*, GLS inh 6%, HP1b chromo inh -18% and BAZ2B inh inconclusive.
COc1ccc(CNc2ccc3c(c2)ncn3C)cc1OC was read as JMJD2A Tudor -25%, GLS inh -16%, HP1b chromo inh 36%, BAZ2B inh -22% and G9a block 40µM*.
For COc1ccc(N2CCN(S(=O)(=O)c3cccc4nsnc34)CC2)cc1 the results were JMJD2A Tudor 56µM*, GLS inh 36%, HP1b chromo inh -37%, BAZ2B inh inconclusive and G9a block -11%[12.7 µM].
`O=C1OC(c2ccc(Cl)cc2)=C/C1=C/c1cccnc1` gave JMJD2A Tudor -11%, GLS inh 5%, HP1b chromo inh 8%, BAZ2B inh -21% and G9a block 56µM*.
O=C(CSc1nccc(=O)[nH]1)N1CCN(c2ccccc2)CC1 was read as JMJD2A Tudor inconclusive, GLS inh 0%, HP1b chromo inh -3% and BAZ2B inh 79µM*.
`O=C(C1=C(Nc2ccccc2)c2ccccc2S(=O)(=O)N1)c1ccccc1` gave JMJD2A Tudor inconclusive, GLS inh 18%, HP1b chromo inh inconclusive, BAZ2B inh -6% and G9a block 25µM*.
For CCCc1cc(=O)[nH]c(SCC(=O)c2ccc(S(=O)(=O)N3CCCC3)cc2)n1 the results were JMJD2A Tudor -19%, GLS inh 18%, HP1b chromo inh -6%, BAZ2B inh 6% and G9a block 50µM*.
Cc1cc(OCC(=O)N2CCC(C(N)=O)CC2)c2c(C)cc(=O)oc2c1 was read as JMJD2A Tudor -20%, GLS inh 10%, HP1b chromo inh 20%, BAZ2B inh -9% and G9a block 31%.
Screening N=C1/C(=C\c2ccc(SCc3ccccc3)o2)C(=O)N=C2SC(CC(=O)N3CCOCC3)=NN12 returned JMJD2A Tudor inconclusive, GLS inh 6%, HP1b chromo inh 6%, BAZ2B inh 45µM* and G9a block inconclusive.
CCOC(=O)C1=C(CN2CCN(c3ccccc3F)CC2)NC(=O)NC1c1ccc(OC)cc1 (stereo unspecified) was read as JMJD2A Tudor -35%, GLS inh 1%, HP1b chromo inh 16%, BAZ2B inh inconclusive and G9a block -39%[59 µM].
`CCNc1ccc(S(=O)(=O)N(C)C)cc1[N+](=O)[O-]` gave JMJD2A Tudor 32µM*, GLS inh 1%, HP1b chromo inh -6% and BAZ2B inh inconclusive.
Screening Cc1cccnc1NC(=S)NCc1ccco1 returned JMJD2A Tudor -26%, GLS inh -1%, HP1b chromo inh 12%, BAZ2B inh inconclusive and G9a block 2.5µM*.

Screens (PubChem BioAssay)
